According to PubChem BioAssay (NCATS):
Records with an inconclusive call do not appear. Calls of active or inactive are those of the source. Calls come from the whole dose curve; as a rule, active = well fitted curve in the direction sought with a large enough effect; inconclusive = small, poorly fitted or top-dose-only effect, or another doubt; inactive = no such curve, though single readings can be large; an effect the other way counts as inactive or inconclusive.

Columns and labels:
[1] = target: Glutathione peroxidase 1 (Homo sapiens) (UniProt P07203); test: Primary qHTS Assay for Inhibitors of Recombinant Selenoprotein Glutathione Peroxidase 1 (GPX1) (AID 1845191); note: nearly all actives have a fitted effect of over 65% in size
Procedure, shortened: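 NADPH consumption tracked by fluorescence at 340/450 nm between t=0 and t=15 min, room temperature. Final mix: 10 nM GPX1, 100 nM glutathione reductase, 1 mM GSH, 0.5 mM NADPH, 0.5 mM cumene hydroperoxide, 0.01% BSA; 30 min compound–enzyme preincubation.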

[2] = target: Phospholipid hydroperoxide glutathione peroxidase GPX4 (Homo sapiens) (UniProt P36969); test: Primary qHTS Assay for Inhibitors of Recombinant Selenoprotein Glutathione Peroxidase 4 (GPX4) (AID 1845192); note: nearly all actives have a fitted effect of over 65% in size
Procedure, shortened: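 NADPH consumption followed by fluorescence at 340/450 nm, t=0 and after 15 min at room temperature. Reaction started with cumene hydroperoxide (0.5 mM final) after 30 min compound–GPX4 preincubation; final 200 nM GPX4, 100 nM GR, 1 mM GSH, 0.5 mM NADPH.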

[3] = target: Luciferin 4-monooxygenase (Photinus pyralis) (UniProt P08659); test: Primary firefly luciferase (FLuc) qHTS assay for identification of artifact compounds. (AID 1845220); details: outcome: dose series up to 54.1 µM unless noted; note: nearly all actives have a fitted effect of over 60% in size
Procedure, shortened: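 Compounds sat 15 min at room temperature with 10 uM luciferin and 10 uM ATP (pH 7.6 Tris acetate). Firefly luciferase (10 nM final) was then added, and luminescence was read 5 min later. Data normalized to no-enzyme and DMSO controls were Hill-fitted.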

[4] = Primary fluorescence-based thiol-reactive (MSTI) qHTS assay for identification of artifact compounds. (AID 1845221);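 note: series mostly up to about 54 µM; thiol-reactive compounds lower the probe fluorescence signal; nearly all actives have a fitted effect of over 65% in size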
Procedure, shortened: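 One-hour, room-temperature, dark incubation of compound with 4 uM MSTI in PBS (pH 7.4, 2% DMSO) precedes a fluorescence read at 525 nm excitation, 598 nm emission; Hill-equation fitting yields concentration-response values.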

Measured: Potency

Chain of Glutathione peroxidase 1 (Homo sapiens) (P07203 whole entry, looked up): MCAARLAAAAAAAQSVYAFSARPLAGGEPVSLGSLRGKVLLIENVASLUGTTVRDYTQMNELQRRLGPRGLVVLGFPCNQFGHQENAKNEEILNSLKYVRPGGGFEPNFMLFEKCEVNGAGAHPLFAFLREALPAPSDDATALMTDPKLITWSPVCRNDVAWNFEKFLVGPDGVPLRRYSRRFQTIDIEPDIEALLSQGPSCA
Chain of Phospholipid hydroperoxide glutathione peroxidase GPX4 (Homo sapiens) (P36969 whole entry, looked up): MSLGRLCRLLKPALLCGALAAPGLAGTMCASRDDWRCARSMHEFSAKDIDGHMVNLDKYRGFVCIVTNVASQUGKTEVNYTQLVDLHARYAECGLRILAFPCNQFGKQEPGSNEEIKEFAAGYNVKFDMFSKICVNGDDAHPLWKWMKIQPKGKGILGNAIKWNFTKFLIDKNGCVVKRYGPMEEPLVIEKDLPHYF

CN(C)[C@@H]1C(=O)C(C(N)=O)=C(O)[C@@]2(O)C(=O)C3=C(O)c4c(O)cccc4[C@@](C)(O)[C@H]3[C@H](O)[C@@H]12
inactive: [1] | [2]

COc1cc([C@@H]2c3cc4c(cc3[C@@H](O)C3COC(=O)C32)OCO4)cc(OC)c1O (stereo partly drawn)
inactive: [1] | [2]

O=C(Oc1ccc([N+](=O)[O-])cc1)N1CCN(Cc2cccc(Oc3ccccc3)c2)CC1
inactive: [1] | [2] | [3]

C/C=C(/C)C(=O)O[C@H]1C(C)=C2[C@H]([C@@H]1OC(=O)CCCCCCC)[C@@](C)(OC(C)=O)C[C@H](OC(=O)CCC)[C@@]1(O)[C@H]2OC(=O)[C@@]1(C)O
inactive: all assays above

CCN(CC)C(=O)c1ccc(C2=CC3(CCNCC3)Oc3cccc(O)c32)cc1
inactive: all assays above

CC(C)[C@]12O[C@H]1[C@@H]1O[C@]13[C@]1(O[C@H]1C[C@H]1C4=C(CC[C@@]13C)C(=O)OC4)[C@@H]2O
inactive: all assays above

COC1=C[C@@H]2[C@@H]3Cc4ccc(OC)c(O)c4[C@]2(CCN3C)CC1=O
inactive: all assays above

O=[N+]([O-])/N=C1\NCCN1Cc1ccc(Cl)nc1
inactive: [1] | [2]

CC1(N2CCC(n3c([C@@H]4CCCNC4)nc4ccccc43)CC2)CCCCCCC1
inactive: all assays above

O=C(NCC1CCOCC1)c1cnc(Nc2ccc(Cl)cc2Cl)nc1C(F)(F)F
inactive: all assays above
